Holding throughout (test): NCI-60 one-dose screen, 48 h (100 = growth as untreated, 0 = no growth, -100 = all killed)
For one assay, the system named is SK-MEL-2 melanoma. Conditions: 10 µM unless noted.
The subject of the next assay is EKVX NSCLC. Conditions: 10 µM unless noted.
For a further assay, the system named is SN12C renal. Conditions: 10 µM unless noted.
The next assay deals with UO-31 renal. Conditions: 10 µM unless noted.
Another assay relates to TK-10 renal. As to conditions: 10 µM unless noted.
The next assay has as its system ACHN renal. As to conditions: 10 µM unless noted.
For another assay, the system named is CAKI-1 renal. Conditions: 10 µM unless noted.
Another assay relates to A498 renal. As to conditions: 10 µM.
A further assay has as its system CCRF-CEM leukemia. As to conditions: 10 µM unless noted.
For another assay, the system named is MOLT-4 leukemia. As to conditions: 10 µM unless noted.
The subject of another assay is RPMI-8226 leukemia. As to conditions: 10 µM unless noted.
A further assay has as its system OVCAR-8 ovarian. As to conditions: 10 µM unless noted.
In a further assay the test system is OVCAR-5 ovarian. Conditions: 10 µM unless noted.
A further assay has as its system OVCAR-4 ovarian. As to conditions: 10 µM unless noted.
A further assay concerns SK-OV-3 ovarian. As to conditions: 10 µM unless noted.
Another assay deals with IGROV1 ovarian. Conditions: 10 µM unless noted.
For a further assay, the system named is OVCAR-3 ovarian. As to conditions: 10 µM unless noted.
In another assay the test system is HS 578T breast. Conditions: 10 µM unless noted.
The next assay deals with SR leukemia. Conditions: 10 µM unless noted.
The next assay concerns HL-60(TB) leukemia. As to conditions: 10 µM unless noted.

SMILES strings stand for the structures. The panel holds about 83,000 compounds, 20% with a hit somewhere; the sample as a whole holds those more often.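 In brief: 96-well plates, 48 h treatment, single concentration, percent growth endpoint.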 Unmarked numbers belong to inactive results. The source made the active and inactive calls. Rule for the calls: active = growth percent below 10; inactive = the rest.

For the compound `CC(C)(NC(=O)O[C@@H]1CN2CCC1CC2)c1csc(-c2ccc(F)cc2)n1`, the growth in the assay on SK-MEL-2 melanoma is 108%; with EKVX NSCLC, 89.5%; in the assay with SN12C renal, 95.4%; in the assay on UO-31 renal it was 81.1%; in the assay on TK-10 renal, 91.9%; in the assay on ACHN renal it was 98.4%. The growth in the assay with CAKI-1 renal was 81.5%; in the assay on A498 renal, 90.6%; in the assay with CCRF-CEM leukemia, 98.3%; in the assay on MOLT-4 leukemia, 91.3%; in the assay on RPMI-8226 leukemia, 103%; in the assay with OVCAR-8 ovarian it was 102%. Besides, the growth is 96.2% in the assay with OVCAR-5 ovarian; 97.4% with OVCAR-4 ovarian; 99.6% in the assay on SK-OV-3 ovarian; 101% with IGROV1 ovarian; 109% in the assay on OVCAR-3 ovarian; 98.2% with HS 578T breast.

Turning to `CCOc1ccccc1C(=O)OCC(Cl)(Cl)Cl`, the growth with SK-MEL-2 melanoma is 116%; in the assay on EKVX NSCLC, 109%; with SN12C renal, 102%; in the assay on UO-31 renal, 94.4%; in the assay on TK-10 renal, 99.6%; in the assay on ACHN renal, 111%. Moreover, the growth is 98.7% in the assay with CAKI-1 renal; 88.5% with A498 renal; 104% in the assay on CCRF-CEM leukemia; 105% in the assay on MOLT-4 leukemia; 93.9% in the assay on SR leukemia; 109% with OVCAR-5 ovarian. Also, the growth is 111% in the assay on OVCAR-4 ovarian; 106% in the assay with SK-OV-3 ovarian; 106% with IGROV1 ovarian; 109% in the assay on OVCAR-3 ovarian; 97.9% in the assay on HS 578T breast.

As for `NC(=S)c1cn(C2OC(CO)C(O)C2O)c2ncnc(N)c12` (configuration not stated), the growth is -58.1% (active) with SK-MEL-2 melanoma; -4.9% (active) in the assay on EKVX NSCLC; -10.5% (active) in the assay with SN12C renal; -9.32% (active) in the assay with UO-31 renal; -29.5% (active) with TK-10 renal; -6.08% (active) with ACHN renal. The growth was -36.6% (active) in the assay on CAKI-1 renal; -32.5% (active) in the assay on A498 renal; -72.9% (active) in the assay on HL-60(TB) leukemia; -40.6% (active) in the assay with CCRF-CEM leukemia; -50.4% (active) with SR leukemia; -39.8% (active) in the assay with RPMI-8226 leukemia. For the same compound, the growth with OVCAR-8 ovarian was 3.53% (active); with OVCAR-5 ovarian, -29.6% (active); in the assay on OVCAR-4 ovarian, -7.48% (active); with SK-OV-3 ovarian, 17%; in the assay with IGROV1 ovarian, 0.391% (active); with OVCAR-3 ovarian, -26.2% (active). Further, in the assay on HS 578T breast, the growth is -25.4% (active).

In the case of `CC(=O)OCc1cc[c]([Hg][Cl])o1`, the growth is 64.9% in the assay on SK-MEL-2 melanoma; 78.8% with EKVX NSCLC; 55.9% in the assay on SN12C renal; 83.1% with UO-31 renal; 127% with TK-10 renal; 60.8% in the assay on ACHN renal. Moreover, the growth was 25.9% with CAKI-1 renal; 123% in the assay on A498 renal; -20% (active) in the assay with CCRF-CEM leukemia; -20.3% (active) with SR leukemia; 36.8% in the assay on OVCAR-8 ovarian; 43.9% with OVCAR-5 ovarian. Further, the growth in the assay on OVCAR-4 ovarian is 62.9%; with SK-OV-3 ovarian, 71%; in the assay with IGROV1 ovarian, 11.3%; in the assay on OVCAR-3 ovarian, 0.253% (active); with HS 578T breast it was 57.5%.

As to `CNC(=O)Oc1ccc(N(C)C)cc1C(C)C`, the growth with SK-MEL-2 melanoma is 103%; with EKVX NSCLC, 95.5%; in the assay with SN12C renal, 98.2%; with UO-31 renal, 88.7%; with TK-10 renal, 95%; with ACHN renal it was 99.4%. Moreover, the growth in the assay on CAKI-1 renal was 40.9%; in the assay with A498 renal it was 101%; with HL-60(TB) leukemia, 130%; with MOLT-4 leukemia, 75.3%; in the assay with SR leukemia, 123%; in the assay on OVCAR-8 ovarian it was 105%. Further, the growth with OVCAR-5 ovarian is 99.8%; in the assay on OVCAR-4 ovarian, 85.9%; in the assay with SK-OV-3 ovarian, 105%; in the assay with IGROV1 ovarian, 109%; in the assay on OVCAR-3 ovarian it was 97.7%; in the assay with HS 578T breast, 94.8%.

As for `O=C1Nc2ccccc2C2c3cccn3-c3ccccc3CN12` (configuration not stated), the growth is 6.54% (active) in the assay on SK-MEL-2 melanoma; 67.8% with EKVX NSCLC; 69.4% in the assay on SN12C renal; 60% in the assay on UO-31 renal; 71.8% in the assay with TK-10 renal; 81.6% in the assay on ACHN renal. Besides, the growth in the assay with CAKI-1 renal was 63.4%; in the assay on A498 renal, 41.1%; in the assay with HL-60(TB) leukemia it was 44.6%; in the assay with MOLT-4 leukemia, 29.3%; with SR leukemia, 19%; in the assay with RPMI-8226 leukemia it was 55.2%. The growth in the assay on OVCAR-8 ovarian was 63.3%; in the assay with OVCAR-5 ovarian it was 82.3%; in the assay on OVCAR-4 ovarian it was 71.7%; in the assay on SK-OV-3 ovarian, 46.7%; with IGROV1 ovarian it was 62.9%; in the assay with OVCAR-3 ovarian, 41.7%. The growth in the assay with HS 578T breast was 64.2%.

`COc1cc2c(c(OC)c1OC)-c1ccc([O-])c(=O)cc1[C@@H](NC(C)=O)CC2.COc1cc2c(c(OC)c1OC)-c1ccc([O-])c(=O)cc1[C@@H](NC(C)=O)CC2.[Cu+2]`: the growth in the assay on SK-MEL-2 melanoma is -4.65% (active); with EKVX NSCLC, 62%; in the assay on SN12C renal, 43.5%; in the assay with UO-31 renal, 22.2%; with TK-10 renal, 71.7%; in the assay with ACHN renal, 53.6%. Besides, the growth was 34.1% in the assay on CAKI-1 renal; 14.9% in the assay with A498 renal; 9.3% (active) with CCRF-CEM leukemia; 10.5% in the assay on MOLT-4 leukemia; 15.3% with RPMI-8226 leukemia; 54.3% in the assay on OVCAR-5 ovarian. The growth is 48.6% in the assay on OVCAR-4 ovarian, 17.2% with SK-OV-3 ovarian, -0.159% (active) with IGROV1 ovarian and -26.7% (active) with OVCAR-3 ovarian.

With `N#CC1(c2ccccc2)CCN(Cc2ccccc2)CC1`, the growth was 99.6% with SK-MEL-2 melanoma; 96.2% with EKVX NSCLC; 114% with SN12C renal; 108% with UO-31 renal; 88.4% in the assay on TK-10 renal; 98% in the assay on ACHN renal. Also, the growth with CAKI-1 renal is 94.7%; with A498 renal, 64.8%; in the assay on CCRF-CEM leukemia, 86.3%; in the assay on MOLT-4 leukemia, 107%; in the assay on RPMI-8226 leukemia it was 77%; in the assay on OVCAR-8 ovarian, 104%. Besides, the growth in the assay with OVCAR-5 ovarian is 98%; with OVCAR-4 ovarian, 113%; in the assay on SK-OV-3 ovarian, 107%; with IGROV1 ovarian it was 115%; in the assay on OVCAR-3 ovarian it was 101%; with HS 578T breast, 96.3%.
